Screening data deposited in PubChem BioAssay by Buhrlage Lab, Dana-Farber Cancer Institute and Novartis Institutes for BioMedical Research (Cambridge, Mass).
An excerpt weighted towards active compounds, which were near 11% of everything screened.
OTUD3 block – inhibitors of human OTUD3 deubiquitinase | purified OTUD3, Ub-rhodamine fluorescence, 2 h | inhibition, % at 25 µM | 0.7% of 47,000 active
Target sequence (Q5T2D3 whole entry, looked up): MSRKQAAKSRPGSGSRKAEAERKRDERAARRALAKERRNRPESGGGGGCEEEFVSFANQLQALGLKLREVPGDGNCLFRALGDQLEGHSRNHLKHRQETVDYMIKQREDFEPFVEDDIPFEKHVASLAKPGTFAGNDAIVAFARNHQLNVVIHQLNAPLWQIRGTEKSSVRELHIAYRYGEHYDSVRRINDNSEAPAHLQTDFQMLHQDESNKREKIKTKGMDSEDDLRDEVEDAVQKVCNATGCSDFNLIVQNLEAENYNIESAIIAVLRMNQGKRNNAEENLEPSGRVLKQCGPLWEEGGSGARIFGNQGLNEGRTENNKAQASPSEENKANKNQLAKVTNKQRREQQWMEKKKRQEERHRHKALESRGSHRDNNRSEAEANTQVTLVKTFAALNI
USP28 block – inhibitors of human USP28 deubiquitinase | Q96RU2 | purified USP28, Ub-rhodamine cleavage fluorescence, 30 min | inhibition, % at 25 µM | 3% of 47,000 active | AID 1645857
USP30 inh – blocks human USP30 ubiquitin-rhodamine cleavage; Q70CQ3; purified USP30, Ub-rhodamine cleavage fluorescence; inhibition, % at 25 µM; 5.3% of 47,000 active; AID 1645860
USP17 inh – inhibitors of human USP17 deubiquitinase; 6.5% of 47,000 active; inhibition, % at 50 µM; AID 1645855; purified USP17, Ub-rhodamine cleavage fluorescence, 3 h
* marks the source's active call; other numbers are inactive results; i = inactive; nt = not tested or not shown. Rule as the data show it: active = inhibition above about 30%; inactive = the rest.

SMILES	OTUD3 block	USP28 block	USP30 inh	USP17 inh
CCc1nc2sc3c(NCCN4CCOCC4)ncnc3c2c2c1COC(C)(C)C2	-0.1	-6.7	-0.3	5.1
Cn1cnc(C(=O)N2CCCC3(COCCN(c4cccnc4)C3)C2)c1 (centres undefined)	-4.3	-2.7	-23.1	-7.9
CC(=O)N1CCc2cc(S(=O)(=O)NC(CC(C)C)C(=O)N3CCC(Cc4ccccc4)CC3)ccc21 (centres undefined)	-5.4	6.5	-1.4	-1.4
O=C1c2ccccc2NC(c2cnn(-c3ccccc3)c2)N1Cc1ccccc1 (centres undefined)	-1.3	0.3	-16.5	5.1
CC(C)Cn1cnc2c1c(=O)n(CC(=O)NCCc1ccc(F)cc1)c(=O)n2Cc1ccccc1	17.5	11.7	43.2*	24.3
O=C(Nc1nnc(-c2cccs2)o1)C(c1ccccc1)c1ccccc1	15.4	14.4	44.5*	18.6
Fc1cccc(-c2nnc3ccc(SCc4ccccn4)nn23)c1	15.1	11.7	30.2*	22.7
O=C(NCc1ccccc1Cl)c1csnn1	0.9	1.8	1.2	-30.1
COc1ccccc1NC(=O)Cn1cc(C(=O)c2ccc(C)cc2)c(=O)c2ccccc21	7.9	1.9	9.0	62.2*
O=C(COc1ccccc1-c1nnc(-c2ccccc2)o1)Nc1ccccc1F	1.2	0.2	25.6	45.8*
COc1cc(C2C3=C(CC(c4ccccc4)CC3=O)Nc3ccccc3N2C(=O)C2CC2)cc(OC)c1OC (centres undefined)	6.1	0.0	12.5	45.3*
Cc1ccc(C(=O)c2cn(CC(=O)Nc3ccccc3C)c3ccc(C)cc3c2=O)cc1	-30.7	-25.6	-82.6	40.3*
COc1ccc(C(=O)NCc2csc3ccccc23)cc1	25.2	34.7*	64.2*	23.9
COc1ccc(C(=O)Nc2ccc(-c3nc4ccccc4[nH]3)cc2)cc1S(=O)(=O)N1CCOCC1	7.7	10.5	50.2*	51.5*
Cc1ccc(NC(=O)c2ccc(N3CCCCC3)nn2)cc1F	-5.9	-0.2	i	3.2
CCCc1cc(C2CCCN2C(=O)c2cc(-c3ccco3)on2)no1 (centres undefined)	14.0	4.0	-36.0	46.8*
O=c1[nH]c(=O)c2c(-c3cccc4ccccc34)ccnc2[nH]1	-15.9	-1.8	1.5	3.6
Cc1ccc2c(c1)OCC(=O)N2Cc1nc(-c2ccccc2)no1	9.5	29.4	26.5	44.6*
Fc1ccccc1N1CCN(Cc2c(-c3ccc(Cl)cc3)nc3ccccn23)CC1	-9.9	-20.8	-19.0	-15.5
O=C(CSc1ncnc2c1oc1ccccc12)NCC1CCCO1 (centres undefined)	-0.6	nt	nt	2.4
CC(C)=CCc1c2c(c3occ(-c4ccc(O)cc4)c(=O)c3c1O)C=CC(C)(C)O2	43.6*	41.5*	56.5*	90.6*
Cc1ccc(-n2ccnc(NC(=O)c3ccccn3)c2=O)cc1C	0.8	-11.7	-11.0	nt
O=C(Nc1ccc2nccnc2c1)c1cccc(C(F)(F)F)c1	2.4	31.6*	75.8*	8.1
O=C(COc1ccccc1-c1nnc(-c2ccccc2)o1)NCc1ccc(F)cc1	13.0	11.3	22.7	21.5
CCn1cc2c(n1)c(=O)n(Cc1ccccc1)c(=O)n2CC(=O)NCc1ccc(C)cc1	34.7*	26.7	90.4*	55.9*
SMILES	OTUD3 block	USP28 block	USP30 inh	USP17 inh
CC(O)/C=C/C1OC(=O)CC1Nc1ccc(CO)cc1 (centres undefined)	0.1	2.2	0.2	43.9*
O=C(Nc1nc2cc3c(cc2s1)OCCO3)C1CCCCC1	7.2	22.1	12.9	11.4
Cc1nc(NCc2ccc(Cl)cc2)cc(-c2cncc(-c3cccs3)c2)n1	-21.2	-22.6	-69.9	34.6*
CC(Oc1ccccc1)c1nnc(SCC(=O)c2ccccc2)n1C (centres undefined)	1.7	-2.3	6.1	-1.7
CCOC(=O)C1=C(CNc2cccnc2)NC(=O)NC1c1ccccc1 (centres undefined)	-20.7	-25.7	-74.7	-28.1
O=C(O)Cc1ccc(NC(=O)C2Cc3ccccc3C(=O)O2)cc1 (centres undefined)	2.5	3.3	1.8	-5.9
Cc1nnsc1Sc1ccc(Br)cc1	2.9	12.4	13.1	9.0
O=C(Nc1nc2c(s1)CCC2)C1CCN(S(=O)(=O)c2ccc3c(c2)CCCC3)CC1	-11.3	49.7*	-102.1	19.9
COc1ccc2c(c1)c(=O)c(S(=O)(=O)c1ccccc1)cn2Cc1cccc(C)c1	5.0	23.4	32.1*	13.8
c1ccc(-n2cc(-c3noc(-c4cccnc4)n3)nn2)cc1	8.5	7.1	27.9	19.6
O=C(COC(=O)c1ccc(CN2CCCC2=O)cc1)c1ccc2c(c1)OCCO2	-4.6	89.7*	-24.6	9.3
CC(=O)c1cccc(NC(=O)c2cnc(N3CCCCC3)nc2C)c1	0.8	26.2	-0.2	4.0
O=C(c1cc(-c2ccncc2)n[nH]1)N1CCC(C(=O)N2CC=C(c3ccccc3)CC2)CC1	6.8	16.4	19.4	63.7*
O=C(c1ccc2nc(C(F)(F)F)sc2c1)N1CCN(c2ncccn2)CC1	1.5	-0.1	-11.2	-6.5
O=C(Nc1ncc2c(n1)CC(c1ccco1)CC2=O)c1ccco1 (centres undefined)	-0.6	-6.0	-54.4	-18.5
O=C(CSc1ccc2nnc(CCNS(=O)(=O)c3ccccc3)n2n1)Nc1ccc(OC(F)(F)F)cc1	-10.3	1.4	-32.3	0.1
O=C(Cn1nc(-c2ccco2)ccc1=O)Nc1cccc(Br)c1	12.8	12.4	28.9	36.7*
O=C(CN(Cc1ccccc1)S(=O)(=O)c1ccc(Cl)cc1)Nc1ccc(N2CCOCC2)cc1	-1.7	2.0	-27.2	18.5
O=C1CC(c2ccco2)Cc2nc(N3CCc4ccccc4C3)ncc21 (centres undefined)	-1.2	nt	nt	44.3*
Cc1cccc(N2CCN(C(=O)C3CCCN(S(=O)(=O)N4CCOCC4)C3)CC2)c1C (centres undefined)	2.0	1.3	-7.1	-9.8
O=c1c2[nH]c3ccc(F)cc3c2ncn1Cc1cccnc1	6.6	nt	nt	41.4*
CCn1c(-c2nnc(SCC(=O)NCCc3nc4ccccc4[nH]3)o2)cc2ccccc21	4.3	nt	nt	91.9*
Cc1ccc(-n2c(=O)[nH]c3c(C(N)=O)nc(-c4cccnc4)nc32)cc1	31.5*	18.5	33.6*	34.2*
O=C(Nc1ccc2c(c1)OCCO2)c1cc(CN2CCOCC2)on1	-0.2	52.9*	8.7	nt
O=C1NCC2(C/C=C/CCOc3ccccc31)CCN(C(=O)c1ccnc(N3CCCC3)c1)CC2	42.4*	72.3*	88.0*	95.4*
SMILES	OTUD3 block	USP28 block	USP30 inh	USP17 inh
O=c1[nH]c(=O)c2c(-c3ccc(-c4ccccc4)cc3)ccnc2[nH]1	5.3	-4.1	45.0*	17.3
CCC(=O)N1c2ccccc2NC2=C(C(=O)CC(c3ccccc3OCc3ccccc3)C2)C1c1ccccc1 (centres undefined)	15.5	9.3	60.6*	35.6*
Cc1c(C(=O)NCc2ccccc2Br)cc(-c2ccccc2)n1C	23.5	22.0	31.8*	20.2
O=C(NCc1ccc(Br)cc1)c1cc(-c2cccnc2)n[nH]1	9.9	14.8	24.1	36.9*
Cc1nn2c(S(=O)(=O)Nc3ccccc3Cl)c(C)nc2s1	-3.3	-4.7	-2.5	-3.1
COc1ccc(CCNC(=O)COc2ncnc3oc(C)c(C)c23)cc1OC	7.3	56.8*	-10.1	-2.4
COCc1cc(=O)n(Cc2cccc(F)c2)c(N2CCCC2)n1	6.4	4.1	-0.6	2.6
Cc1ccc2[nH]c3c(=O)n(CCC4=CCCCC4)cnc3c2c1	9.9	4.7	9.7	15.3
